Laboratory results published in the supplement of paper PMC7393113.
Structures can show the parent of a compound that is named as a salt. ± gives the standard deviation of the averaged measurements.

Test system: iBMDM (immortalised mouse bone-marrow-derived macrophages), LPS-stimulated
Assay: mitochondrial superoxide (MitoSOX fluorescence) fold increase over unstimulated control; higher = more LPS-induced mitochondrial ROS (less inhibition)
Conditions: inhibitor concentration: 500 nM, LPS: 100 ng/ml
In short: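 Mitochondrial superoxide values are mean fold induction compared with untreated macrophages. Triplicate wells of immortalised mouse bone-marrow-derived macrophages in phenol-red-free 1% FCS/DMEM received kinase inhibitors (500 nM) for 30 min, then 1 μM MitoSox for 10 min, then LPS (100 ng/ml). Fluorescence (510/580 nm) was taken every 60 min for 4 h.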

Row | SMILES | mitochondrial superoxide (time after LPS: 1 h) | mitochondrial superoxide (time after LPS: 2 h) | mitochondrial superoxide (time after LPS: 4 h)
1 | Fc1cc(-c2cccc3ncc(-c4cnn(C5CCNCC5)c4)nc23)cc(F)c1CN1CCOCC1 | 1.15 ± 0.05 | 1.45 ± 0.13 | 1.69 ± 0.04
2 | CNC(=O)CN1CCC(Oc2cc3c(Nc4cccc(Cl)c4F)ncnc3cc2OC)CC1 [AZD8931 (Sapitinib)] | 1.12 ± 0.041 | 1.24 ± 0.048 | 1.37 ± 0.046
3 | COc1cc(Nc2ncc3c(n2)-c2ccc(Cl)cc2C(c2c(F)cccc2OC)=NC3)ccc1C(=O)O [Alisertib (MLN8237)] | 1.37 ± 0.058 | 1.41 ± 0.035 | 1.46 ± 0.047
4 | C#Cc1cccc(Nc2ncnc3cc(OCCOC)c(OCCO)cc23)c1 | 1.16 ± 0.089 | 1.2 ± 0.038 | 1.3 ± 0.14
5 | CC(=O)c1c(C)c2cnc(Nc3ccc(N4CCNCC4)cn3)nc2n(C2CCCC2)c1=O | 1.45 ± 0.032 | 1.45 ± 0.037 | 1.49 ± 0.03
6 | COCCOc1ccc2c(c1)ncn2-c1ccc2cccc(N3CCC(N)CC3)c2n1 | 1.15 ± 0.048 | 1.19 ± 0.035 | 1.3 ± 0.038
7 | Nc1ncnc2c1c(-c1cnc3[nH]ccc3c1)nn2C1CCCC1 | 1.34 ± 0.077 | 1.41 ± 0.079 | 1.57 ± 0.058
8 | CN1CCN(c2cccc(Nc3nc4c(-c5ccc(S(C)(=O)=O)cc5)cccn4n3)c2)CC1 | 1.28 ± 0.037 | 1.45 ± 0.058 | 1.65 ± 0.051
9 | CCN(CCO)CCCOc1ccc2c(Nc3cc(CC(=O)Nc4cccc(F)c4)[nH]n3)ncnc2c1 [Barasertib (AZD1152-HQPA)] | 1.33 ± 0.093 | 1.39 ± 0.13 | 1.44 ± 0.13
10 | N#CC1(c2ccc(NC(=O)c3cccnc3NCc3ccncc3)cc2)CCCC1 [Apatinib] | 1.09 ± 0.056 | 1.18 ± 0.021 | 1.36 ± 0.018
11 | O=C(Nc1ccc(-c2ccnc(Nc3ccc(N4CCOCC4)cc3)n2)cc1)C1CCCN1 (stereo not drawn) | 1.21 ± 0.058 | 1.232 ± 0.011 | 1.3 ± 0.068
12 | CC(C)(C)c1cc(NC(=O)Nc2ccc(-c3cn4c(n3)sc3cc(OCCN5CCOCC5)ccc34)cc2)no1 [Quizartinib (AC220)] | 1.15 ± 0.027 | 1.19 ± 0.047 | 1.31 ± 0.042
13 | Oc1ccc(Nc2nc(-c3ccc(Cl)cc3)cs2)cc1 | 1.47 ± 0.039 | 1.56 ± 0.01 | 1.71 ± 0.11
14 | COc1cc2ncnc(Nc3ccc(F)c(Cl)c3)c2cc1OCCCN1CCOCC1 [Gefitinib (ZD1839)] | 1.6 ± 0.048 | 1.71 ± 0.044 | 1.77 ± 0.025
15 | OCCn1cc(-c2ccc3c(c2)CC/C3=N\O)c(-c2ccncc2)n1 | 1.36 ± 0.044 | 1.45 ± 0.064 | 1.49 ± 0.02
16 | COc1cc2ncnc(Nc3ccc(F)c(Cl)c3)c2cc1NC(=O)/C=C/CN1CCCCC1 | 1.22 ± 0.031 | 1.48 ± 0.045 | 1.57 ± 0.069

Row | SMILES | mitochondrial superoxide (time after LPS: 1 h) | mitochondrial superoxide (time after LPS: 2 h) | mitochondrial superoxide (time after LPS: 4 h)
17 | Oc1ccc2ccccc2c1SSc1c(O)ccc2ccccc12 | 1.17 ± 0.049 | 1.22 ± 0.04 | 1.32 ± 0.015
18 | S=C(NCc1ccc2c(c1)OCO2)N1CCN(c2ncnc3c2oc2ccccc23)CC1 [Amuvatinib (MP-470)] | 1.18 ± 0.12 | 1.21 ± 0.076 | 1.15 ± 0.063
19 | CCC[C@H](NC(=O)/C(C#N)=C/c1cccc(Br)n1)c1ccccc1 [Degrasyn (WP1130)] | 1.18 ± 0.047 | 1.34 ± 0.032 | 1.48 ± 0.038
20 | O=C(/C=C/c1ccc(O)c(O)c1)c1ccc(O)cc1O [Butein] | 1.49 ± 0.065 | 1.65 ± 0.067 | 1.85 ± 0.019
21 | CNC(=O)c1cc(Oc2ccc(NC(=O)Nc3ccc(Cl)c(C(F)(F)F)c3)cc2)ccn1 [Sorafenib Tosylate] | 1.6 ± 0.039 | 1.68 ± 0.099 | 1.73 ± 0.077
22 | COc1cc2nccc(Oc3ccc(NC(=O)C4(C(=O)Nc5ccc(F)cc5)CC4)cc3)c2cc1OC | 1.41 ± 0.041 | 1.43 ± 0.017 | 1.51 ± 0.029
23 | COc1ccc(S(=O)(=O)N(C(C)=O)c2ccccc2/C=C/c2cc[n+]([O-])cc2)cc1 | 1.15 ± 0.035 | 1.17 ± 0.058 | 1.32 ± 0.05
24 | Cc1cc(Nc2cc(N3CCN(C)CC3)nc(/C=C/c3ccccc3)n2)n[nH]1 | 1.19 ± 0.044 | 1.21 ± 0.011 | 1.32 ± 0.03
25 | CC(C)(C)NS(=O)(=O)c1cncc(-c2cc(F)c3nc(N)nn3c2)c1 | 1.09 ± 0.021 | 1.18 ± 0.038 | 1.31 ± 0.064
26 | CN(C)CCOc1ccc(-c2nc(-c3ccncc3)c(-c3ccc4c(c3)CC/C4=N\O)[nH]2)cc1 | 1.07 ± 0.036 | 1.15 ± 0.075 | 1.31 ± 0.083
27 | CC(=O)Nc1nc(C)c(-c2ccc(Cl)c(S(=O)(=O)NCCO)c2)s1 | 1.02 ± 0.067 | 1.15 ± 0.03 | 1.23 ± 0.048
28 | CC(C)n1nc(-c2cc3cc(O)ccc3[nH]2)c2c(N)ncnc21 | 1.03 ± 0.088 | 1.15 ± 0.12 | 1.28 ± 0.063
29 | O=c1cc(N2CCOCC2)oc2c(-c3cccc4c3sc3ccccc34)cccc12 | 1.31 ± 0.028 | 1.4 ± 0.037 | 1.55 ± 0.042
30 | CNC(=O)c1c(F)cccc1Nc1nc(Nc2cc3c(cc2OC)CCN3C(=O)CN(C)C)nc2[nH]ccc12 | 1.28 ± 0.057 | 1.47 ± 0.031 | 1.64 ± 0.015
31 | C=CC(=O)Nc1ccc2ncnc(Nc3ccc(OCc4cccc(F)c4)c(Cl)c3)c2c1 | 1.18 ± 0.017 | 1.204 ± 0.0092 | 1.42 ± 0.13
